# High-throughput results: PubChem BioAssay, National Center for Advancing Translational Sciences (NCATS)
# Sampled rows, rich in hits. Any-hit rate of the full collection: about 6.9%.
# VDR inhibitor: inhibitors of human vitamin D receptor; P11473; VDR-SRC2-3 peptide fluorescence polarization, 2 h; hit rate 0.93% among 400,000; Potency, µM, for inactives: max response, negative = inhibition, hits mostly inhibitors; further: on the % scale 0 is the no-effect control and ±100 the full control effect
#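 Reagent solutions, kept cold and dark, are dispensed first; compounds are then pinned in at 23 nl, plates briefly spun, and incubated 2 h at ambient temperature. Inhibition of VDR–SRC2-3 peptide binding is read by fluorescence polarization.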
# JMJD2A Tudor inh: JMJD2A Tudor domain (human) inhibition; hit rate 4.4% among 390,000; O75164; Potency, µM (top dose mostly 114 µM), inactives show at the top dose activity change, negative = inhibition, hits mostly inhibitors; AlphaScreen JMJD2A-Tudor / H3K4me3 peptide binding; AID 504339; further: on the % scale 0 is the no-effect control and ±100 the full control effect; nearly all actives have a fitted effect of over 50% in size
# BAZ2B inh: inhibitors of human BAZ2B bromodomain; AlphaScreen BAZ2B-H3K14Ac peptide displacement; Potency, µM (series often up to 114 µM), inactives show top-dose activity change, negative = inhibition, actives largely listed as inhibitors; hit rate 4.4% among 360,000; AID 504333; further: on the % scale 0 is the no-effect control and ±100 the full control effect; nearly all actives have a fitted effect of over 60% in size
#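 AlphaScreen displacement of biotin-H3(5-23)K14Ac peptide (50 nM final) from BAZ2B (50 nM final) in PBS pH 7.4, 0.01% Tween-20; complex preformed 30 min RT, then compounds (top 110 uM) 30 min RT, beads 20 min dark.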
# L3MBTL1 block: inhibitors of human L3MBTL1. AlphaScreen L3MBTL1–H3K9me1 peptide binding. Potency, µM (top dose mostly 57.1 µM), without a hit: at the top dose activity, negative = inhibition, usual class: inhibitors. hit rate 0.66% among 230,000. AID 485360; further: on the % scale 0 is the no-effect control and ±100 the full control effect; nearly all actives have a fitted effect of over 60% in size
#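 Displacement of a biotinylated histone H3(1-15) peptide monomethylated at Lys9 (75 nM) from L3MBTL1 (50 nM) was measured by AlphaScreen after a 30 min room-temperature compound incubation; cefsulodin titration served as intraplate control.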
# HP1b chromo inh: blocks HP1-beta chromodomain binding to methylated histone tails | AlphaScreen HP1-beta / biotin-H3K9me3 peptide binding | Potency, µM (titrated, usually from 114 µM), for inactives: at the top dose activity change, negative = inhibition, hits mostly inhibitors | P83916 | hit rate 0.56% among 390,000 | AID 540317; further: nearly all actives have a fitted effect of over 70% in size
# Target sequence (P83916 whole entry, looked up): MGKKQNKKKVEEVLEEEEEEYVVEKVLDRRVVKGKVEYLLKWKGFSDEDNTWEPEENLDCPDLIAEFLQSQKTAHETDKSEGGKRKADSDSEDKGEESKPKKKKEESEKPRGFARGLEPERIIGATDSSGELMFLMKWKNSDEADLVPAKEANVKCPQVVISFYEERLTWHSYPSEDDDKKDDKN
#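 HP1-beta protein (50 nM final) preincubated 30 min at room temperature with biotinylated H3(1-18)K9me3 peptide (50 nM) in PBS pH 7.4, 0.01% Tween-20, then compound added for 30 min. AlphaScreen streptavidin donor/nickel chelate acceptor beads (10 ug/mL final), 30 min dark, luminescence read.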
# PLK1 PBD inh: blocks phosphopeptide binding to human PLK1 polo-box domain | P53350 | Plk1 PBD binding of FITC phosphopeptide, fluorescence polarization | Potency, µM, for inactives: max response, negative = inhibition, hits mostly inhibitors | hit rate 2.8% among 360,000 | AID 720504; further: series mostly up to about 57 µM; on the % scale 0 is the no-effect control and ±100 the full control effect; nearly all actives have a fitted effect of over 65% in size
# Starred values were filed as active, the others as inactive; ? = inconclusive; . = no result given; [ ] = dose if it differs, or a comment. The call rests on the fitted dose curve; in most records, active means well fitted curve in the direction sought with a large enough effect; inconclusive means small, poorly fitted or top-dose-only effect, or another doubt; inactive means no such curve, though single readings can be large; an effect the other way counts as inactive or inconclusive. Potency means the concentration at half of the fitted maximal effect.
SMILES,VDR inhibitor,JMJD2A Tudor inh,BAZ2B inh,L3MBTL1 block,HP1b chromo inh,PLK1 PBD inh
Cc1cc(C=O)c(C)n1-c1cccc(C(=O)O)c1,-19%,-18%,79µM*,25µM*,20%,-24%
Cc1cc(NC(=O)CCC(=O)N(CC2CCCO2)C(C(=O)NC2CCCC2)c2cccnc2)no1 (stereo not drawn),-17%,?,1%[57.1 µM],2%,?,27µM*
CCOc1ccc(NC(=O)CN(C)C(=O)c2ccc(N3CCCC3)c([N+](=O)[O-])c2)cc1OCC,-1%,-34%,?,-3%,-17%,-9%
Cc1ccc(C(=O)Sc2cccccc2=O)cc1,20µM*,-29%,40µM*,.,?,2.7µM*
COc1ccc(Cl)cc1C(=O)Nc1ccc(Br)c(C)n1,-15%,-23%[11.4 µM],-14%,-1%,-1%,24µM*
O=C(CCn1c2c(c3ccccc31)CCCC2)NNC(=O)c1ccccc1C(=O)O,4%,-28%,71µM*,-20%,4%,-13%
NS(=O)(=O)c1ccc(NC(=S)N2CCN(c3ccccc3Cl)CC2)cc1,-18%,-3%,3%,-7%,21%,-7%
CCOC(=O)C(CN1CCCC1)c1ccccc1 (stereo not drawn),-10%,-13%,-6%,0%,25%,-9%
CC1=C(C(=O)Nc2ccccc2)C(c2ccc(C)o2)n2c(s/c(=C/c3ccccc3)c2=O)=N1 (stereo not drawn),4%,-6%,2%,.,42%,-1%
CCc1ccccc1S(=O)(=O)Cc1ccc(C(=O)NC(C)C)o1,-4%,-12%,.,.,47%,-23%
COc1cccc(Cn2c(=O)c(C)nc3cnc(N(C)C)nc32)c1,0%,.,.,.,.,.
CC(Sc1nnc(COc2ccc(Cl)cc2)o1)C(=O)Nc1ccc(N2CCOCC2)cc1 (stereo not drawn),2%,-11%,13%,1%,19%,-9%
C[C@H]1OC(OC2C(O)[C@@H](O)C(OC3C(O)[C@@H](O)C(O)O[C@@H]3CO)O[C@@H]2CO)[C@H](O)C(O)C1N[C@H]1C=C(CO)[C@@H](O)[C@H](O)C1O (stereo partly drawn),14%,.,.,.,.,.
CCCC[C@@H]1CNCCN1CCc1cccc(F)c1,0%,-12%,-36%,-7%,34%,1%
COc1ccc(C(=O)N/N=C/c2cccnc2)cc1,-1%,11%,-1%,.,48%,4%
COc1ccc(-c2nnc(NC(=O)c3ccc(S(=O)(=O)N4CCCc5ccccc54)cc3)o2)cc1,-8%,-35%,2%,-2%,2%,32µM*
CN1CCN(c2ncc3nc(-c4cc(F)cc(F)c4)c(=O)n(CCC#N)c3n2)CC1,22µM*,.,.,.,.,.
CCc1ccccc1NC(=O)CCS(=O)(=O)c1ccc2c(c1)CCCN2C(C)=O,-7%,-9%,-6%,.,44%,-10%
CN1C(=O)Cc2cc(S(=O)(=O)CCC(=O)Nc3ccc(Cl)cc3)ccc21,9%,-5%,0%,.,30%,.
CCC1CN(C(=O)N2CCC(C(=O)N3CCN(c4cc(C)ccc4C)CC3)CC2)c2ccccc2O1 (stereo not drawn),17%,-1%,2%,.,58%,.
CC1C(=O)OC2C1CCC1(C)CCC(=O)C(C)C21 (stereo not drawn),-1%,50µM*,13%,.,51%,30µM*
Cc1cc(-c2ccc(C)c(S(=O)(=O)NC(c3cccs3)C(C)C)c2)on1 (stereo not drawn),9%,-15%,-12%,.,8%,.
O=C(CSc1nnc(SCc2ccccc2)s1)N/N=C/C=C\c1ccco1,?,13µM*,14µM*,13µM*,?,?
CC1CCCN(C2(O)C(=O)Nc3ccc([N+](=O)[O-])cc32)C1 (stereo not drawn),3%,-4%,-2%,.,45%,-7%
CCc1ccc(NC(=O)CN(c2ccccc2)S(=O)(=O)N(C)C)cc1,24%,-19%,-36%,-23%,20%,-17%
O=C1CCC(=O)N1OCCCOc1ccc(Br)cc1Cl,-9%,10%,0%,4%,69%,0%
N#C/C(=C\c1ccc(F)c(Cl)c1)S(=O)(=O)c1ccccn1,6%,-6%,-2%,7%,43%,12µM*
CCOC(=O)c1ccc(NC(=O)c2c(NCc3sccc3C)sc3c2CCCCC3)cc1,?,56µM*,45µM*,.,-8%,.
O=C(NCC(O)c1ccc2ccccc2c1)c1c(F)cccc1F (stereo not drawn),-2%,2%,-15%,.,48%,4%
